Laboratory results as given in PubChem BioAssay (NCATS).
“And” between values parts separate entries of the source, which are not always exact repeats. Equal values may be shown once. Inconclusive results are not listed. Entries that show only a call come without a potency. Values without a mark were called inactive. The source made the active and inactive calls. Unless noted, calls follow the shape of the dose curve; as a rule, active = well fitted curve in the direction sought with a large enough effect; inconclusive = small, poorly fitted or top-dose-only effect, or another doubt; inactive = no such curve, though single readings can be large; an effect the other way counts as inactive or inconclusive.

Legend:
[1] = qHTS assay for small molecule agonists of the antioxidant response element (ARE) signaling pathway measured by Nrf2-dependant transcriptional activity - cell viability counter screen (AID 720653; active = well fitted curve in the direction sought with a large enough effect in the repeat runs; an effect the other way counts as inactive or inconclusive); conditions: ARE-bla HepG2 viability, CellTiter-Glo ATP luminescence, 16 h; stronger effect = lower value
In short: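 ARE-bla HepG2 cells treated with compounds for 16 h at 37C; this counter screen measures viability as intracellular ATP by CellTiter-Glo luminescence after 30 min at room temperature.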

[2] = qHTS Assay for Identifying Gametocytocidal Compounds (AID 743244);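 also: actives lower the fluorescent signal which means gametocytes are killed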; conditions: P. falciparum 3D7 stage III-V gametocytes, alamarBlue, 72 h; max response: stronger effect = lower value
In short: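 P. falciparum 3D7 stage III–V gametocytes (20,000 cells/well) were exposed to compounds for 72 h at 37 °C, 5% CO2. AlamarBlue was then added for 24 h; decreased resorufin fluorescence (Ex 525/Em 598 nm) indicated loss of viability.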

[3] = qHTS assay for cell viability of HEK293 cells (AID 743288); conditions: ATP luminescence (CellTiter-Glo), 18 h; max response: stronger effect = lower value; also: nearly all actives have a fitted effect of over 50% in size
In short: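 Parental HEK293 cells were seeded at 2,000 cells/well, rested at least 5 h at 37 C, then exposed to compounds in DMSO for 18 h at 37 C. Viability was read as ATP-dependent luciferase luminescence after 30 min at room temperature.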

[4] = qHTS assay for cell viability of the p53RE-bla HCT-116 cell line (AID 743292); conditions: p53RE-bla HCT-116 viability, ATP luminescence, 16 h; series mostly up to 95 µM; also: nearly all actives have a fitted effect of over 55% in size
In short: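 Intracellular ATP of p53RE-bla HCT-116 cells measured by luciferase luminescence following 16 h compound incubation at 37 C; DMSO-only wells served as vehicle controls.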

[5] = qHTS assay to identify small molecule inhibitors of chordoma cells - UCH-1 (AID 1259355); conditions: UCH-1 chordoma viability, CellTiter-Glo, 48 h, combination, with auranofin plus four topoisomerase inhibitors; series mostly up to 46.1 µM; also: nearly all actives have a fitted effect of over 55% in size; also: potency is read from the fitted curve at half-maximal effect
In short: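 Cells (800/well) were seeded and left overnight at 37 C, 5% CO2, then treated with drugs at 15 concentrations plus a combination mix of auranofin, camptothecin, doxorubicin, rubitecan and topotecan. Viability after 48hr was read by CellTiter-Glo luminescence.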

[6] = qHTS assay to identify small molecule inhibitors of chordoma cells - UCH-2 (AID 1259356); conditions: UCH-2 chordoma viability, CellTiter-Glo ATP luminescence, 48 h; series mostly up to 46.1 µM; also: potency is read from the fitted curve at half-maximal effect
[7] = P-glycoprotein substrates identified in KB-8-5-11 adenocarcinoma cell line, qHTS therapeutic library screen (AID 1346987); conditions: KB-8-5-11 (P-gp overexpressing) viability, CellTiter-Glo, 72 h; series mostly up to 44.5 µM; also: nearly all actives have a fitted effect of over 65% in size; also: potency is read from the fitted curve at half-maximal effect
In short: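 KB-8-5-11, a colchicine-selected P-gp-overexpressing KB-3-1 subline, was grown without colchicine for the assay. Cells were seeded at 500 cells/well, dosed in concentration-response and incubated 72 h at 37 degree C, 5% CO2. Viability was read by CellTiter-Glo luminescence.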

[8] = biological target: Atrial natriuretic peptide receptor 1 (Homo sapiens) (UniProt P16066); test: Natriuretic polypeptide receptor (hNpr1) antagonism - Pilot CMLD screen (AID 1347052; calls by dose curve;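 also: HEK293 cells with hNpr1 stimulated by hNppA peptide at 0.1 nM; cGMP level read as GloSensor luciferase luminescence after agonist stimulation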); conditions: HEK293 hNpr1 GloSensor cGMP luminescence, ANP-stimulated; series mostly up to 9.22 µM
Protocol: In order to identify small molecular compounds that inhibit the hNpr1 receptor we developed a high-throughput assay to measure inhibition of the guanylate cyclase activity of the receptor. cGMP production was measured using a circular permutated Firefly luciferase (FLuc) enzyme functionally linked to the cGMP binding domain of human phosphodiesterase 5 (GloSensor technology pGS-40F, (Fan, F. et al. 2008). The cGMP-sensor was expressed in human embryonic kidney 293 (HEK-293) cells and FLuc activity was measured after stimulation with hNrp agonist peptide. hNrp agonists activates the receptor's associated guanylyl cyclase (GC) domain producing cGMP which then binds to the GloSensor resulting in FLuc activation, the enzymatic activity of which can be measured as bioluminescence with addition of luciferin substrate.
This assay was initially piloted by testing with a small library of specialty compounds.
PROTOCOL TABLES (as described by Inglese J, Shamu CE and Guy RK. 2007)
SEQUENCE No. (e.g., 1, 2, 3, etc.); […] (e.g., Cells, Incubation, Reagent, etc.); VALUE and DESCRIPTION.
1. Cells. […]
7. […] GloSensor baseline pre-read luminescence measured using CCD-based camera (Viewlux). […]
10. […] GloSensor post-hNppA luminescence measured using CCD-based camera (Viewlux). […]
1. […] Cells counted with Invitrogen Countess (30,000,000 - 50,000,000 cells/flask). […]

Chain of Atrial natriuretic peptide receptor 1 (Homo sapiens) (P16066 whole entry, looked up, the tested form may be a part): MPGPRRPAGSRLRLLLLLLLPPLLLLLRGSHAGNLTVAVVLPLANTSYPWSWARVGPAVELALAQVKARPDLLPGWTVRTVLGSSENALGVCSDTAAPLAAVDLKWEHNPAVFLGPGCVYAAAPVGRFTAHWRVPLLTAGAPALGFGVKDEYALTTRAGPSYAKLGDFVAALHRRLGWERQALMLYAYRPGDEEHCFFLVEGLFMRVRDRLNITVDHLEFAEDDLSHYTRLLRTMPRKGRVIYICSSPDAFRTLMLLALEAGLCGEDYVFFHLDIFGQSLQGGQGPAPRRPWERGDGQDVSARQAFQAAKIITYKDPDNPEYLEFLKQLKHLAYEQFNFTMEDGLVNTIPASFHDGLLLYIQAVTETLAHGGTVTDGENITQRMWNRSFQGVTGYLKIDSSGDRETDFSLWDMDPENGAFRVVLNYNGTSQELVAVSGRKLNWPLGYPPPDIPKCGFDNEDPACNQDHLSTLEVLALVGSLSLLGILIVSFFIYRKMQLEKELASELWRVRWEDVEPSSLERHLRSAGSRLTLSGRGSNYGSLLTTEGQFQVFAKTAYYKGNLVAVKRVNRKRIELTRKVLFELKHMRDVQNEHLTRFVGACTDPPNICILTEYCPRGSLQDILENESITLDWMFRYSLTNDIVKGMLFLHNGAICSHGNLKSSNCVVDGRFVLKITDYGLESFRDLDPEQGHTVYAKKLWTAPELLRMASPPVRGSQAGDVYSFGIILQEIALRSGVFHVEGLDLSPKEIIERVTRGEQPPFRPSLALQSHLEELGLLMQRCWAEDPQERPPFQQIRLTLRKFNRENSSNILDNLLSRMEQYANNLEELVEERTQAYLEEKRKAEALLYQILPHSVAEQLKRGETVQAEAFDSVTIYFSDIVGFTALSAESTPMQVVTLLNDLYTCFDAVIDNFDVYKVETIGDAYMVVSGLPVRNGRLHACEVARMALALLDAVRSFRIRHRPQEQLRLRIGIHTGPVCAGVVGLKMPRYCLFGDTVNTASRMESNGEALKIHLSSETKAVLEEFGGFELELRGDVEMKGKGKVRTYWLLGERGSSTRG

Compound | max response [1] | max response [2] [%] | max response [3] | outcome [4] | Potency [5] | Potency [6] | Potency [7] | outcome [8]
Cc1ccc(S(=O)(=O)NCl)cc1 | -0.456% | 4.72 | -7.16% | inactive | inactive | inactive | inactive | 
C[C@H](CCC(=O)O)[C@H]1CC[C@H]2[C@@H]3CC[C@@H]4C[C@H](O)CC[C@]4(C)[C@H]3C[C@H](O)[C@]12C | -10.6% | 6.91 | 3.72% | inactive | inactive | inactive | inactive | 
COc1ccc2c(c1)OC(C)(C)C(c1ccccc1)C2c1ccc(OCCN2CCCC2)cc1 (centres undefined) |  |  |  |  | inactive | inactive | 20.6 µM (active) | 
OCCOCCOCCO | -9.26% and -13.2% | -2.42 | -2.87% and -1.37% | inactive | inactive | inactive | inactive | 
Cc1c(O)c(=O)ccn1C |  | 2.04 |  |  | inactive | inactive | inactive | inactive
ClC(Cl)Cl | -10.5% | 9.6 | -2% | inactive | inactive | inactive | inactive | 
O=C(OC[C@H]1O[C@@H](OC(=O)c2cc(O)c(O)c(OC(=O)c3cc(O)c(O)c(O)c3)c2)[C@H](OC(=O)c2cc(O)c(O)c(OC(=O)c3cc(O)c(O)c(O)c3)c2)[C@@H](OC(=O)c2cc(O)c(O)c(OC(=O)c3cc(O)c(O)c(O)c3)c2)[C@@H]1OC(=O)c1cc(O)c(O)c(OC(=O)c2cc(O)c(O)c(O)c2)c1)c1cc(O)c(O)c(OC(=O)c2cc(O)c(O)c(O)c2)c1 |  |  |  |  | 15.8 µM (active) | 16.4 µM (active) | 23.1 µM (active) | 
CS(=O)(=O)OCC(O)C(O)COS(C)(=O)=O (centres undefined) |  |  |  |  | inactive | inactive | inactive | 
c1ccc2ccccc2c1 | 1.06% and 1.45% | 6.18 | -14.2% and 4.14% | inactive | inactive | inactive | inactive | 
CC(C)[C@@H]1CC[C@@H](C)C[C@H]1O | 0.622% | 20.4 | -12.7% | inactive | inactive | inactive | inactive | 
Cc1c(C)c2c(c(C)c1OC(=O)CCC(=O)O)CC[C@@](C)(CCC[C@H](C)CCC[C@H](C)CCCC(C)C)O2 |  |  |  |  | inactive | inactive | inactive | 
O=C(Nc1ccc(O)cc1)c1ccccc1O |  |  |  |  | inactive | inactive | inactive | 
N[C@H](CC(=O)O)C(=O)O |  |  |  |  | inactive | inactive | inactive | 
CC[C@@]1([C@@H]2O[C@@H]([C@H]3O[C@@](O)(CO)[C@H](C)C[C@@H]3C)C[C@@H]2C)CC[C@H]([C@]2(C)CC[C@]3(C[C@H](O)[C@@H](C)[C@@H]([C@@H](C)[C@@H](OC)[C@H](C)C(=O)O)O3)O2)O1 (stereo in doubt) |  |  |  |  | 1.26 µM (active) | inactive | 6.51 µM (active) and 5.8 µM (active) | 
O=C(OCc1ccccc1)c1ccc(O)cc1 | -5.99% | 1.16 | -7.01% | inactive | inactive | inactive | inactive | 
CCCCO | -5.18% and -2.26% | 4.7 | 11.1% and -7.83% | inactive | inactive | inactive | inactive | 

Compound | max response [1] | max response [2] [%] | max response [3] | outcome [4] | Potency [5] | Potency [6] | Potency [7] | outcome [8]
CCOC(=S)SSC(=S)OCC |  |  |  |  | inactive | inactive | inactive | 
C[C@]12CC[C@@H]3c4ccc(OC(=O)c5ccccc5)cc4CC[C@H]3[C@@H]1CC[C@@H]2O |  |  |  |  | inactive | inactive | 4.61 µM (active) | 
Nc1nc(NC2CC2)c2ncn([C@@H]3C=C[C@@H](CO)C3)c2n1 |  |  |  |  | inactive | inactive | inactive | 
CCCCCCCCCCCC(=O)N(CCO)CCO |  |  |  |  | inactive | inactive | inactive | 
CC(=O)Nc1ccc(OC(=O)c2ccccc2O)cc1 |  |  |  |  | inactive | inactive | inactive | 
C=C1CC[C@H](O)C/C1=C\C=C1/CCC[C@]2(C)[C@@H]([C@H](C)CCCC(C)C)CC[C@@H]12 |  |  |  |  | inactive | inactive | inactive | 
O=C(OC1C[C@@H]2CC3C[C@H](C1)N2CC3=O)c1c[nH]c2ccccc12 (some centres undefined) |  |  |  |  | inactive | inactive | inactive | 
Cc1cc(-c2ccc(N=Nc3c(S(=O)(=O)O)cc4cc(S(=O)(=O)O)cc(N)c4c3O)c(C)c2)ccc1N=Nc1c(S(=O)(=O)O)cc2cc(S(=O)(=O)O)cc(N)c2c1O |  |  |  |  | 11.2 µM (active) | 8.2 µM (active) | 9.2 µM (active) | 
CO/N=C(\C(=O)N[C@@H]1C(=O)N2C(C(=O)[O-])=C(C[n+]3cccc4c3CCC4)CS[C@H]12)c1csc(N)n1 |  |  |  |  | inactive | inactive | inactive | 
C[C@@H]1C[C@H]2[C@@H]3C[C@H](F)C4=CC(=O)C=C[C@]4(C)[C@@]3(Cl)[C@@H](O)C[C@]2(C)[C@H]1C(=O)COC(=O)C(C)(C)C |  |  |  |  | inactive | inactive | inactive | 
CC1=C[C@H](O)CC(C)(C)[C@H]1/C=C/C(C)=C/C=C/C(C)=C/C=C/C=C(C)/C=C/C=C(C)/C=C/C1=C(C)C[C@@H](O)CC1(C)C |  |  |  |  | inactive | inactive | inactive | 
CN=C1C=CC(=C(c2ccc(N(C)C)cc2)c2ccc(N(C)C)cc2)C=C1 |  |  |  |  | 15.8 µM (active) | 9.2 µM (active) | 20.6 µM (active) | 
COc1ccc2c(=O)c(C)c(-c3ccccc3)oc2c1CN(C)C |  |  |  |  | inactive | inactive | inactive | 
CCCCCCCCCCCCCCCC(=O)OC[C@H](COP(=O)([O-])OCC[N+](C)(C)C)OC(=O)CCCCCCCCCCCCCCC |  |  |  |  | inactive | inactive | inactive | 
NCCO/C=C/[C@H](N)C(=O)O | 6.58% | -0.535 | -5.56% | inactive | inactive | inactive | inactive | 
CCC(=O)c1ccc2c(c1)N(CCCN1CCN(CCO)CC1)c1ccccc1S2 |  |  |  |  | inactive | inactive | inactive | 
